# Source: PubChem (several laboratories)
# EBI2 antag: antagonists of human EBI2 receptor; 360,000 compounds, 0.81% hits; P32249; inhibition, % at 5 µM; EBI2 beta-arrestin recruitment, luminescence, 7a,25-OHC stimulated; in the data active = inhibition above about 38%;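 note: enzyme fragment complementation signal reports receptor beta-arrestin coupling in cells; 0% = agonist plus DMSO wells and 100% = wells without agonist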
# SENP8 block-1: inhibitors of human SENP8 protease | Q96LD8 | purified SENP8, Z-RLRGG-aminoluciferin cleavage, luminescence | inhibition, % at 10 µM | 330,000 compounds, 1.2% hits | AID 2540; in the data active = inhibition above about 50%
# AHR activator: activates the human aryl hydrocarbon receptor | activation, % at 5 µM | P35869 | 320,000 compounds, 2.5% hits | AID 2796 | AHR-responsive luciferase reporter cells, luminescence; in the data active = activation above about 47%;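 note: 0% = vehicle wells and 100% = reference agonist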
# Target sequence (P35869 whole entry, looked up): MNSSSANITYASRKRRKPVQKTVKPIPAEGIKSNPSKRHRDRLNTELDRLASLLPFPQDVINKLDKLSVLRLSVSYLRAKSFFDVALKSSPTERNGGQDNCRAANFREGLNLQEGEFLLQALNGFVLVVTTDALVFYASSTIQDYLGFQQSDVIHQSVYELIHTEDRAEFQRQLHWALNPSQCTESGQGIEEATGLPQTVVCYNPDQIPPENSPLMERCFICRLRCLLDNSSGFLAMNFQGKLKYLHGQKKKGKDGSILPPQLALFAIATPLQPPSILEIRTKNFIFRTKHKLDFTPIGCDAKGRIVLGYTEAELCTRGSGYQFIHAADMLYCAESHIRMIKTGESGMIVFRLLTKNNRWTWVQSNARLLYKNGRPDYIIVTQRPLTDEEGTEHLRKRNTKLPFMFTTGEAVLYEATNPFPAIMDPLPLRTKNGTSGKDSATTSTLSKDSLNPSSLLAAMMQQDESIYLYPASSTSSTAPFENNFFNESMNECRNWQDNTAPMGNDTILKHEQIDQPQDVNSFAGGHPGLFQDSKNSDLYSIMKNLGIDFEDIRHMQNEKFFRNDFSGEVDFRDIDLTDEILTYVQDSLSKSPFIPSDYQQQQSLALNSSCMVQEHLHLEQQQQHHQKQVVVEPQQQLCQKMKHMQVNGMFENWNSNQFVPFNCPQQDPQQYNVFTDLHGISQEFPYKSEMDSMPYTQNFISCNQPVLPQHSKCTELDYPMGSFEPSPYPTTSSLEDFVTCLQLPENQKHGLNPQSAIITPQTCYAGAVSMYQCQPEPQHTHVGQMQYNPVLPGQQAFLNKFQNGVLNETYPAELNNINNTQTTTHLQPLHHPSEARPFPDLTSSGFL
# SENP7 block: inhibitors of human SENP7 protease | Q9BQF6 | recombinant SENP7, Z-RLRGG-aminoluciferin luminescence, 40 min | inhibition, % at 5 µM | 330,000 compounds, 1.5% hits | AID 434973;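 active = inhibition above about 50% at the single test dose, limit read from the data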;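 note: plate controls were DMSO with enzyme for no effect and no enzyme buffer wells for full effect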
# SENP6 block: blocks the human protease SENP6. Q9GZR1. Recombinant SENP6 catalytic domain, aminoluciferin luminescence. AID 2599. 330,000 compounds, 1.8% hits. inhibition, % at 10 µM;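 active = inhibition above about 50% at the single tested dose, limit read from the data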;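 note: plate controls were DMSO wells with enzyme for no effect and DMSO wells lacking enzyme for full effect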
# SENP8 block-2: SENP8 (human) protease inhibition | recombinant SENP8, Nedd8 substrate fluorescence | 360,000 compounds, 0.64% hits | inhibition, % at 20 µM; in the data active = inhibition mostly above about 40%, no sharp cut-off; inactive = mostly below about 27%
# EBI2 conf: confirmation of human EBI2 receptor antagonists; shares compounds with EBI2 antag; EBI2 beta-arrestin luminescence, 7a,25-OHC antagonism; inhibition, % at 5 µM; 2,400 compounds, 29% hits; AID 651997;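 active = inhibition of at least 50%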
# EBI2 agonist: counter-screen for EBI2 antagonists: EBI2 agonist activity | EBI2-expressing cells, agonist mode, luminescence, 60 min; 0% vehicle, 100% 7α,25-dihydroxycholesterol control | activation, % at 5 µM | 2,400 tested, under 10 active | shares compounds with EBI2 antag | AID 652000;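 active = activation of at least 50%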
# bGal counter: beta-galactosidase inhibition counter-screen | purified beta-galactosidase, luminescent Galacton Star, 15 min | 2,400 compounds, 1% hits | shares compounds with EBI2 antag | inhibition, % at 5 µM | AID 652176;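 active = replicate-average signal at least 3 plate SD below neutral wells, shown as high inhibition, flagging enzyme-inhibiting false positives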;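 note: 0% = DMSO wells with enzyme and 100% = wells lacking enzyme; higher means stronger loss of beta-gal luminescence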
# The depositor's hits bear a star; i = inactive; nt = not tested or not shown. The list is not random: actives were taken first. Their share in the collection is about 5%.
SMILES,EBI2 antag,SENP8 block-1,AHR activator,SENP7 block,SENP6 block,SENP8 block-2,EBI2 conf,EBI2 agonist,bGal counter
Cc1ccc(CSCCNC(=O)/C=C/c2ccc(Cl)cc2)cc1,53*,-2,0,1,-2,5,29,2,-1
O=C(c1cc2cc(Cl)ccc2[nH]1)N1CCN(c2ccccc2F)CC1,85*,-13,8,10,-49,8,73*,1,7
CC(C)(C)c1ccc(/C=C/C(=O)N2CCN(c3ncccn3)CC2)cc1,65*,-8,2,-3,-2,10,61*,-1,-18
COc1cc(CN2CCCCC2C(=O)Nc2ccc(Oc3ccccc3)nc2)ccc1O (stereo unspecified),87*,-3,10,-4,3,-21,50*,0,3
Cc1cc(C)nc(NC2=NCC(=O)N2c2cc(Cl)cc(Cl)c2)n1,-5,-3,24,-1,-6,3,nt,nt,nt
COC(=O)c1c(NC(=O)CC2Nc3ccccc3NC2=O)sc(C)c1C (stereo unspecified),-4,0,15,2,-29,-42,nt,nt,nt
Cc1ccc(S(=O)(=O)N2CCN(CC(=O)N/N=C/C=C/c3ccccc3)CC2)cc1,43*,-9,0,-3,-6,18,31,0,9
Cc1ccc2[nH]c(C(=O)N3CCCCC3)cc2c1,32,-1,2,6,9,18,nt,nt,nt
O=C(Nc1cccnc1)c1ccc(C(=O)Nc2cccnc2)cc1,-10,-2,6,5,2,12,nt,nt,nt
COc1cc(-c2nc3ccc(C)cn3c2NCc2ccccc2)ccc1-c1cccc(Cl)c1,80*,4,73*,3,4,-469,66*,1,-5
O=C(O)c1cccc(S(=O)(=O)N(Cc2ccccc2)c2cccc(C(F)(F)F)c2)c1,11,5,-2,4,10,4,nt,nt,nt
CCCOc1ccc(C(=O)N2CCN(Cc3ccc4c(c3)OCO4)CC2)cc1,78*,-4,9,8,4,4,54*,-1,-10
COc1ccc(-c2noc(C3CCCN(C(=O)Nc4ccccc4)C3)n2)cc1 (stereo unspecified),-4,-14,5,-7,-7,6,nt,nt,nt
COc1ccccc1C1CCN(Cc2cccc(C(=O)N3CCC(O)CC3)c2)CC1,-1,-13,-1,-6,-5,16,nt,nt,nt
CC(=O)N1CCOc2ccc(S(=O)(=O)N3CCC(C(=O)NCc4ccccc4)CC3)cc21,65*,8,2,-11,-2,12,50,0,-14
Cc1nc2ncnn2c(C)c1Cc1c(Cl)cccc1Cl,4,-1,-3,-9,-16,27,nt,nt,nt
O=C(NCc1ccc(Cl)cc1)c1ccc(N2CCCC2=O)cc1,55*,1,-7,8,6,0,25,0,5
CCOC(=O)c1ccc(N2C(=O)CC(C(=O)OC)=C2C)cc1,-1,-7,2,-7,-9,1,nt,nt,nt
CCOc1ccc(-c2nc(N)ncc2-c2ccc(Cl)cc2)c(O)c1,59*,-15,19,-15,-20,-4,26,1,-9
O=[N+]([O-])c1ccc(N/N=C/c2cn(-c3ccccc3)nc2-c2ccccc2)cc1,44*,-5,16,5,0,-71,17,-1,8
Cc1ccc(-c2nnn(CC(=O)N3CCCCC3)n2)cc1,0,5,8,-7,-5,10,nt,nt,nt
O=C(N/N=C/c1cn(Cc2ccccc2)c2ccccc12)c1cc(O)cc(O)c1,1,-3,nt,3,-8,-190,nt,nt,nt
CCN(CC)c1ccc(N)cc1,15,2,20,6,-2,6,nt,nt,nt
COC(=O)c1cc(=O)n(Cc2ccc(F)cc2)c(=Nc2ccccc2)s1,60*,-2,2,-5,11,30,62*,0,7
Cc1cccc2c(C(=O)N3CCN(c4ccccc4)CC3)cc(-c3ccncc3)nc12,47*,-22,17,-4,-2,-1,28,0,-2
SMILES,EBI2 antag,SENP8 block-1,AHR activator,SENP7 block,SENP6 block,SENP8 block-2,EBI2 conf,EBI2 agonist,bGal counter
CC(NC(=O)c1ccncc1)c1ccc(Br)cc1 (stereo unspecified),1,0,2,2,-16,15,nt,nt,nt
COc1ccc(S(=O)(=O)N2CCC(C(=O)NCCc3c[nH]c4ccccc34)CC2)cc1,45*,-1,5,2,-12,18,18,0,9
COc1cccc(-c2cn3nc4c(nc3n2)CCCC4)c1,-19,33,16,25,36,i,nt,nt,nt
COc1ccc(C(=O)N2CCC(C(=O)c3ccc(F)cc3)CC2)cc1,59*,-6,2,-5,-5,29,29,0,-8
Cc1cccnc1NCc1ccc(O)c2ncccc12,56*,2,6,10,-1,11,22,0,7
CCOc1ccc(S(=O)(=O)NCc2cccnc2)c2ccccc12,-11,-7,8,-8,-35,-29,nt,nt,nt
COc1ccc(NC(=O)N2CCCC(c3nc(-c4ccc(OC)cc4)no3)C2)cc1 (stereo unspecified),58*,-1,0,2,-2,15,30,1,2
O=C1CSC(c2ccccc2)N1c1cccnc1 (stereo unspecified),-10,-2,2,8,-19,10,nt,nt,nt
CC(C)(C)c1nnc(N/N=C/c2ccc(Br)cc2)n(N)c1=O,92*,2,17,-5,-23,40,80*,0,-12
CC1CCN(C(=O)c2ncn3c2c(=O)[nH]c2cccnc23)CC1,-7,nt,nt,nt,nt,-9,nt,nt,nt
O=C(c1cc(-c2cccc(O)c2)on1)N1CCN(C(c2ccccc2)c2ccccc2)CC1,90*,0,1,-2,7,9,73*,0,4
OC(COc1ccc(Br)cc1)CN1CCC(Cc2ccccc2)CC1 (stereo unspecified),61*,3,1,-4,17,16,46,2,-1
CCOc1cc(CNc2ccc(Br)cc2)cc(Br)c1OCC(=O)NC(C)(C)C,66*,0,5,8,-17,4,7,1,2
Cc1ccc(N(C(=O)c2snc(C(N)=O)c2N)C(C(=O)NC2CCCC2)c2ccco2)cc1 (stereo unspecified),56*,0,nt,-4,-17,-310,28,0,7
O=C(CN1C(=O)C2CC=CCC2C1=O)Nc1ccc(OC(F)(F)F)cc1 (stereo unspecified),1,-3,1,4,3,6,nt,nt,nt
O=C(CN1C(=O)NC2(CCCC2)C1=O)OCCOc1ccc(Cl)cc1,1,-2,1,-4,-2,5,nt,nt,nt
